Compound activity (PubChem BioAssay)
KB-V1 cytotox: kills drug-selected multidrug resistant KB-V1 cells. KB-V1 MDR cells viability, CellTiter-Glo, 72 h. Potency, µM (highest dose often 46.1 µM), usual class: cytotoxic. 400,000 compounds, 3.4% hits. AID 1347076; further: on the % scale 0 is the no-effect control and ±100 the full control effect; nearly all actives have a fitted effect of over 60% in size
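Potencies derive from concentration-effect curves fitted to normalized luminescence (CellTiter-Glo) of KB-V1 cells treated for 72 h at 37 degrees C in phenol-red-free DMEM containing 10% FBS.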
SW480 rerep: DNA re-replication induction in SW480 cells | 340,000 compounds, 1.8% hits | Potency, µM (titrated, usually from 46.1 µM), inactives show at the highest dose re-replication activation, usual class: activators | SW480 DNA re-replication, Hoechst DNA content imaging, 48 h; further: % of control where 0% means no effect; nearly all actives have a fitted effect of over 55% in size
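Compounds, transferred as 23 nL by pin tool, were incubated with cells for 48 hr; DNA content per nucleus was then quantified by Hoechst staining and fluorescence plate imaging.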
RGS4 inhibitor: inhibitors of human regulator of G protein signaling 4; Transcreener GDP fluorescence polarization, RGS4-accelerated GTP hydrolysis; 390,000 compounds, 0.039% hits; Potency, µM (highest dose often 114 µM), without a hit: top-dose activity change, negative = inhibition, most hits filed as inhibitors; P49798; further: on the % scale 0 is the no-effect control and ±100 the full control effect; nearly all actives have a fitted effect of over 75% in size
Target sequence (P49798 whole entry, looked up): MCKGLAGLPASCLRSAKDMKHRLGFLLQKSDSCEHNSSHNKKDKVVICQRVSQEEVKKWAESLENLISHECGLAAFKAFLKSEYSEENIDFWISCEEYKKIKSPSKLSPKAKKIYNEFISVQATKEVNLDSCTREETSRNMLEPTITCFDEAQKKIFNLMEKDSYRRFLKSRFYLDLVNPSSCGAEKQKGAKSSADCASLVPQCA
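MLSMR compounds (23 nl, pin-transferred) preincubated 10 min at room temperature with a 500nM (2x) first reagent, then RGS4 at 900nM (2x) plus Transcreener GDP mix added; fluorescence polarization (620/688 nm) read before and after 90 min at 30 °C.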
MCF10A rereplic: inducers of DNA re-replication in MCF 10A breast cells | MCF 10A DNA re-replication, Hoechst nuclear intensity, 48 h | Potency, µM (series often up to 46.1 µM), inactives show top-dose activity, positive = re-replication, actives largely listed as activators | 350,000 compounds, 2.9% hits | AID 624296; further: % of control where 0% means no effect; nearly all actives have a fitted effect of over 50% in size
KB-3-1 cytotox: kills parental KB-3-1 adenocarcinoma cells. KB-3-1 viability, CellTiter-Glo ATP luminescence, 72 h. Potency, µM (series often up to 46.1 µM), most hits filed as cytotoxic. 400,000 compounds, 1.4% hits. AID 1347075; further: on the % scale 0 is the no-effect control and ±100 the full control effect; nearly all actives have a fitted effect of over 60% in size
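Cells are dispensed, compounds pinned in, plates held at 37 °C for 72 h, then CellTiter-Glo is added and luminescence read after 10 minutes. Cell line: parental KB-3-1 in phenol-red-free DMEM, 10% FBS.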
PTAP TSG101 blk: blocks PTAP/TSG101 interaction to inhibit HIV-1 budding | Q99816 | Fluorescence polarization, FITC-PTAP peptide / Tsg101 binding | Potency, µM (doses to about 115 µM), without a hit: at the highest dose activity change, negative = inhibition, most hits filed as inhibitors | 340,000 tested, under 10 active | AID 493005; active means well fitted inhibition curve with a large enough effect in the main read-out, with a control signal flat, not every such curve was filed as active; inconclusive means small, poorly fitted or top-dose-only effect, or effect the other way, or a change in a side signal; inactive means no such curve, though single readings can be large or run the other way; further: % of control where 0% means no effect
Target sequence (Q99816 whole entry, looked up): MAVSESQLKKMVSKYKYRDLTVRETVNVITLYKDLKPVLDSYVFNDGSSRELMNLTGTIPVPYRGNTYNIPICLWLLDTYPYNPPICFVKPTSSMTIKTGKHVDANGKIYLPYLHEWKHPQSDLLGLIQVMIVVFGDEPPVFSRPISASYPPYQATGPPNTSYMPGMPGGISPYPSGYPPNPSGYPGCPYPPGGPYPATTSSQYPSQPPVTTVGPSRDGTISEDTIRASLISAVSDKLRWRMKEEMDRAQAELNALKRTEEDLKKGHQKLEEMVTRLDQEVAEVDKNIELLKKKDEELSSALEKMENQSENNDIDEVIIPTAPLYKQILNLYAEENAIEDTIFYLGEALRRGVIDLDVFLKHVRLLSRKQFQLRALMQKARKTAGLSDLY
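Compounds were pin-transferred onto Tsg101 binding domain (10 uM final) in HEPES pH 7.5 buffer, then FITC-PTAP peptide was added at 50 nM final. After 20 min at RT, polarization reported peptide displacement across a qHTS concentration series.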
* marks the source's active call; other numbers are inactive results; ! = a repeat was not active; [ ] = remark or other dose. In the library only some 6.6% were active in any assay of this set; here they are far more common. Unless noted, the call rests on the fitted dose curve; in most records, active means well fitted curve in the direction sought with a large enough effect; inconclusive means small, poorly fitted or top-dose-only effect, or another doubt; inactive means no such curve, though single readings can be large; an effect the other way counts as inactive or inconclusive. Potency means the concentration at half of the fitted maximal effect.

Screening COc1ccc(/C=C2\CCOC2=O)cc1 returned KB-V1 cytotox inactive, SW480 rerep -9%, RGS4 inhibitor -41%, MCF10A rereplic -2%, KB-3-1 cytotox inactive and PTAP TSG101 blk -3%.
Screening CN(C)c1nc(-c2ccccn2)nnc1-c1ccccc1 returned KB-V1 cytotox inconclusive, SW480 rerep inconclusive, RGS4 inhibitor -31%, MCF10A rereplic 19%, KB-3-1 cytotox inconclusive and PTAP TSG101 blk -4%.
`Cc1cc(C)c(S(C)(=O)=O)c(Oc2ccc(C(C)(C)C)cc2)n1` gave KB-V1 cytotox 16µM*, SW480 rerep -38%, RGS4 inhibitor -13%, MCF10A rereplic 20%, KB-3-1 cytotox inactive and PTAP TSG101 blk -1%.
For CC(C)(C)NC(=O)C(c1ccccc1)n1c(=O)c(-c2cc3ccccc3[nH]2)nc2ccccc21 (configuration not stated) the results were KB-V1 cytotox 23µM* and KB-3-1 cytotox inconclusive.
CC(=O)N1CCc2cc(S(=O)(=O)N3CCN(c4ccc(C)cc4)C(C)C3)ccc21 (configuration not stated) was read as KB-V1 cytotox inactive, RGS4 inhibitor -4% and KB-3-1 cytotox inactive.
For COc1ccccc1NC(=O)C1=C(C)Nc2nc(SCc3cc(C)ccc3C)nn2C1c1ccccc1 (configuration not stated) the results were KB-V1 cytotox inactive, RGS4 inhibitor -34% and KB-3-1 cytotox inactive.
Cc1noc(C)c1C(=O)N1CCN(c2ccc(OCc3ccccc3)cc2)CC1 was read as KB-V1 cytotox 15µM*, SW480 rerep -11%, RGS4 inhibitor 27%, MCF10A rereplic inconclusive, KB-3-1 cytotox inconclusive and PTAP TSG101 blk -2%.
Cc1oc2ccc(O)c(CN3CCCCCC3)c2c1C(=O)Nc1cccc(C(F)(F)F)c1 was read as RGS4 inhibitor 17%.
`CCOC(=O)c1nnn(-c2ccc([N+](=O)[O-])cc2[N+](=O)[O-])c1C` gave KB-V1 cytotox inactive, SW480 rerep 7.3µM*, RGS4 inhibitor 13%, MCF10A rereplic inconclusive, KB-3-1 cytotox 23µM* and PTAP TSG101 blk -5%.
`Cc1nn(Cc2c(Cl)cccc2Cl)c(C)c1NC(=O)c1sc2ccccc2c1Cl` gave KB-V1 cytotox inactive, SW480 rerep inconclusive, RGS4 inhibitor -39%, MCF10A rereplic 10µM*, KB-3-1 cytotox inactive and PTAP TSG101 blk -3%.
Screening CC(=O)Nc1ccc(S(=O)(=O)NC2=C(N3CCN(Cc4ccccc4)CC3)C(=O)c3ccccc3C2=O)cc1 returned KB-V1 cytotox 18µM*!, SW480 rerep inconclusive, RGS4 inhibitor 9%, MCF10A rereplic inconclusive, KB-3-1 cytotox inconclusive and PTAP TSG101 blk -3%.
For COC(=O)[C@@]12C[C@@H](CC(=O)N3CCN(C(=O)c4ccco4)CC3)C(=O)N(Cc3cccc4ccccc34)C1=CCC(C)(C)C2 the results were KB-V1 cytotox 23µM* and KB-3-1 cytotox inconclusive.
Screening Cc1ccccc1NC(=O)C1CCN(S(=O)(=O)c2c(C)noc2/C=C/c2ccco2)CC1 returned RGS4 inhibitor 9%.
COc1cc(C2=NOC(C(=O)NCc3cccs3)C2)cc(OC)c1OC (configuration not stated) was read as KB-V1 cytotox 2.6µM*, SW480 rerep 6.5µM*, RGS4 inhibitor -22%, MCF10A rereplic 10µM*, KB-3-1 cytotox 2.1µM* and PTAP TSG101 blk 1%.
O=C(COc1ccccc1)NCC(c1ccco1)N1CCN(c2ccc(F)cc2)CC1 (configuration not stated) was read as KB-V1 cytotox inactive, SW480 rerep inconclusive, RGS4 inhibitor 15%, MCF10A rereplic -1%, KB-3-1 cytotox inactive and PTAP TSG101 blk -4%.
`CCCCN(C)S(=O)(=O)c1ccc(C(=O)Nc2nnc(-c3ccco3)o2)cc1` gave KB-V1 cytotox inconclusive, SW480 rerep 13µM*, RGS4 inhibitor -6%, MCF10A rereplic inconclusive, KB-3-1 cytotox inconclusive and PTAP TSG101 blk -9%.
`C=CCOc1ccc(CN(C)c2ccc(S(=O)(=O)N3CCN(C)CC3)cc2[N+](=O)[O-])cc1` gave KB-V1 cytotox 8.2µM*, SW480 rerep 3%, RGS4 inhibitor -7%, MCF10A rereplic inconclusive, KB-3-1 cytotox inconclusive and PTAP TSG101 blk -10%.
Screening C[C@H](NC(=O)c1[nH]cnc1C(=O)Nc1cccc(Cl)c1)c1ccccc1 returned KB-V1 cytotox inactive, SW480 rerep -3%, RGS4 inhibitor -5%, MCF10A rereplic -6%, KB-3-1 cytotox inactive and PTAP TSG101 blk -7%.
O=S(=O)(Nc1cccc2cccnc12)c1ccc(S(=O)(=O)N2CCCC2)cc1 was read as KB-V1 cytotox inconclusive, SW480 rerep 2.9µM*, RGS4 inhibitor 2%, MCF10A rereplic inconclusive, KB-3-1 cytotox inactive and PTAP TSG101 blk -1%.
For COc1ccc2c(c1)c[n+](C)c1c3cc(OC)c(OC)cc3ccc21 the results were KB-V1 cytotox inactive and KB-3-1 cytotox 2.9µM*.
For CCOc1ccc(NC(=O)CC2C(=O)N(c3ccccc3)C(=O)N2Cc2ccc3c(c2)OCO3)cc1 (configuration not stated) the results were KB-V1 cytotox inactive, RGS4 inhibitor -8% and KB-3-1 cytotox inactive.
CCCCC(=O)N1C/C=C\C(c2ccc(OC)cc2)N(Cc2ccc(F)cc2)C(=O)[C@H]1Cc1ccccc1 (some centres not stated) was read as KB-V1 cytotox inactive, SW480 rerep 3.7µM*, RGS4 inhibitor 3%, MCF10A rereplic inconclusive, KB-3-1 cytotox inconclusive and PTAP TSG101 blk -3%.
`CN(C(=O)COC(=O)c1ccccc1C(=O)c1ccccc1)c1ccccc1` gave KB-V1 cytotox 21µM*, SW480 rerep 5%, RGS4 inhibitor 14%, MCF10A rereplic 4%, KB-3-1 cytotox inactive and PTAP TSG101 blk 1%.
For CCc1nn2c(=O)cc(COC(=O)c3ccccc3NC(=O)c3ccc(C(C)(C)C)cc3)nc2s1 the results were RGS4 inhibitor -3%.
`Cc1nc2scc(C)n2c(=O)c1S(=O)(=O)NCCc1ccccc1` gave KB-V1 cytotox inactive, SW480 rerep 6%, RGS4 inhibitor -80%[56.9 µM], MCF10A rereplic 6%, KB-3-1 cytotox inactive and PTAP TSG101 blk -4%.
